Laboratory results as given in ChEMBL document CHEMBL1857833, “Screening and optimization of specific chemical series against human African Trypanosomiasis (HAT)”.
Screen size: about 4,400 compounds; about 390 (8.9%) showed an effect of 50% or more. The entries come from a sample that favours strong results as a whole.

system: Trypanosoma brucei; assay: DNDI: Inhibition of Human African Trypanosomiasis, SBRI 427, in vitro at 2 ug.mL-1; type: functional

Compound	% inhibition [%]
COC(=O)C1CCN(/C(=N\O)c2ccc(C)nc2Oc2cccc3cnccc23)CC1	21
O/N=C(\NCc1cccs1)c1ccc(Oc2cccc(F)c2)nc1	75
Cc1ccc(Oc2ncccc2/C(=N/O)NCC2CC2)c2c1CCC2	99
CSc1ccc(Oc2nc(C)ccc2/C(=N/O)N2C(C)CCC2C)cc1C (configuration not stated)	23
COc1cc(CNCc2coc(-c3cccs3)n2)cc(OC)c1	-7
Cc1cccc(Oc2ccc(/C(=N/O)NCC3CCCCC3)cn2)c1	36
COc1ccc(-c2nc(CN3C(C)C=CC3C)co2)cc1 (configuration not stated)	1
COc1cc(-c2nc(CN3CCC(Cc4ccccc4)CC3)co2)cc(OC)c1OC	6
CC1CC(C)CN(/C(=N\O)c2ccc(Oc3cc(Cl)ccc3Cl)nc2)C1 (configuration not stated)	10
C=CCc1ccc(Oc2nc(C)ccc2/C(=N/O)N2CCSCC2)c(OC)c1	48
CCOc1ccc(-c2nc(CN3CC(C)OC(C)C3)co2)cc1 (configuration not stated)	-8
CCN(Cc1coc(-c2cccc(OC)c2)n1)c1cccc2ccccc12	11
CCc1ccc(Oc2ncccc2/C(=N/O)n2ccnc2)cc1	3
COC(=O)C1CCN(/C(=N\O)c2cccnc2Oc2ccccc2SC)CC1	18
Cc1ccc(Oc2ncccc2/C(=N/O)N2CCCC2)c2c1CCC2	-1
COCCN/C(=N\O)c1cccnc1Oc1ccc(C(C)C)cc1	97
Cc1ccc(/C(=N/O)NC2CCCC2)c(OCC2CCCCC2)n1	12
COCCN/C(=N\O)c1ccnc(Oc2cccc(C(C)C)c2)c1	4
O/N=C(\NCc1ccncc1)c1cccnc1Oc1ccc2oc3ccccc3c2c1	10
O/N=C(\NC1CCCCC1)c1ccc(Oc2cc(Cl)ccc2Cl)nc1	98
CCOc1cccc(-c2nc(CN3CCN(c4ccccc4)CC3)co2)c1	17
CN(CCCNCc1coc(-c2ccc(C(F)(F)F)cc2)n1)c1ccccc1	-7
